The values below come from paper PMC7862700, “An all-to-all approach to the identification of sequence-specific readers for epigenetic DNA modifications on cytosine”.

Holding throughout (assay): DAPPL (digital affinity profiling via proximity ligation, sequencing); 10 mM Tris-HCl pH 7.5, 50 mM NaCl, 1 mM DTT, 4% glycerol, room temperature, 30 min; GST-TFs on glutathione beads, 16-mer random dsDNA library, 0.1% formaldehyde crosslink after washing; high values mean tight binding
Common to all, as to details: protein: recombinant; tags: N-terminal GST; dsDNA, one strand shown

The target in one assay is T1, ELK1 (Homo sapiens, UniProt P19419 1-428).
T1 sequence: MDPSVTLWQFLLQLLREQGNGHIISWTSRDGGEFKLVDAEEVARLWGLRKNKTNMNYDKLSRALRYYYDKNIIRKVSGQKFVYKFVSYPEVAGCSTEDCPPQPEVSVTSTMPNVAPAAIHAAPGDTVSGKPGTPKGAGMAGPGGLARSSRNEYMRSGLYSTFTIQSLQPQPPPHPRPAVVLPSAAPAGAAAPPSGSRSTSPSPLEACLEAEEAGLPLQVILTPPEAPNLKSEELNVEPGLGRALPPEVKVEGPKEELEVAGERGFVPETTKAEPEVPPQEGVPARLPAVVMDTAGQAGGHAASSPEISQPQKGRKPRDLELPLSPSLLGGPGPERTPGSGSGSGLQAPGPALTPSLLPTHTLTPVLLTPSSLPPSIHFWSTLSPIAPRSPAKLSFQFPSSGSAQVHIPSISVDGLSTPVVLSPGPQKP
In outline: (§1)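 Pools were built from human transcription factors expressed in yeast as GST fusions, captured on glutathione beads and DNA-barcoded, along with a tag-only sample. Incubation with 200 nmole of a 16-mer random double-stranded DNA library lasted 30 min at room temperature in Tris/NaCl/DTT/glycerol buffer, and was followed by washing, 0.1% formaldehyde crosslinking, proximity ligation, PCR amplification and Illumina NextSeq500 sequencing. Binding signal is the quotient of each hexamer's read frequency for a factor and its frequency for the tag-only sample.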

The next assay has as its target T2, ERG (Homo sapiens, UniProt P11308 1-479).
T2 sequence: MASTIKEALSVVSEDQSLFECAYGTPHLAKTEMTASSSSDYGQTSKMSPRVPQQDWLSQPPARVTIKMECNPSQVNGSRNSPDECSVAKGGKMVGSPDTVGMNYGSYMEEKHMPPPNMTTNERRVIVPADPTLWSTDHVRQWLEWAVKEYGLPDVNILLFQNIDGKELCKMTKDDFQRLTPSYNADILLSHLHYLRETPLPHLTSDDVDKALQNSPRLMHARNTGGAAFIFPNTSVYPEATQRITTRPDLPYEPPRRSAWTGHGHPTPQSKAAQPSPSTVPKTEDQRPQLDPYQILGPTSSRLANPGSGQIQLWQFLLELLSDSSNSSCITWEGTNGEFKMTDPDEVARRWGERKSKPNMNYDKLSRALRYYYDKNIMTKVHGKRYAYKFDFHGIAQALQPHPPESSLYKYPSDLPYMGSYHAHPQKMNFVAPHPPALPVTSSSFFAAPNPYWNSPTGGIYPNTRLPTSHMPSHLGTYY
In outline:
as §1

The target of the next assay is ELF1 (Homo sapiens, UniProt P32519 1-619). The essentials: as §1
The target in the next assay is T3, EHF (Homo sapiens, UniProt Q9NZC4 1-300).
T3 sequence: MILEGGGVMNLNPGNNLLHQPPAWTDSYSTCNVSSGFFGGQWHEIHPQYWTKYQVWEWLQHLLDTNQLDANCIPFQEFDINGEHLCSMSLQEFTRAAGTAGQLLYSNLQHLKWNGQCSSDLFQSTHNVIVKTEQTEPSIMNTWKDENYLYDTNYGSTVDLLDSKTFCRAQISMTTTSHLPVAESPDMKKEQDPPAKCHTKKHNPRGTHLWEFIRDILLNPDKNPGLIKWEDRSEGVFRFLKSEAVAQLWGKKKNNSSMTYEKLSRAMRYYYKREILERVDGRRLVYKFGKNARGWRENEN
In outline: as §1

The target in the next assay is SPI1 (Homo sapiens, UniProt P17947 1-270). In outline: as §1
The next assay has as its target SPIB (Homo sapiens, UniProt Q01892 1-262). The essentials:
as §1

Another assay concerns the target T4, FEV (Homo sapiens, UniProt Q99581 1-238).
T4 sequence: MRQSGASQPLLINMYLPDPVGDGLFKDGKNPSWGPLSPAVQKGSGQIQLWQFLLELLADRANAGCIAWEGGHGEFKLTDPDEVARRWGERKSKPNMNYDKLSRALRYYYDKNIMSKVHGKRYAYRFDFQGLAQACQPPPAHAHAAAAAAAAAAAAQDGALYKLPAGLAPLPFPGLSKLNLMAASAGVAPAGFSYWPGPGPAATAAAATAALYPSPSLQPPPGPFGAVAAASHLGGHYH
The essentials: as §1

The target in the next assay is ETV5 (Homo sapiens, UniProt P41161 1-510). The essentials: as §1
The next assay deals with ELF4 (Homo sapiens, UniProt Q99607 1-663). The essentials: as §1
Another assay deals with T5, ELK4 (Homo sapiens, UniProt P28324-2 1-405).
T5 sequence: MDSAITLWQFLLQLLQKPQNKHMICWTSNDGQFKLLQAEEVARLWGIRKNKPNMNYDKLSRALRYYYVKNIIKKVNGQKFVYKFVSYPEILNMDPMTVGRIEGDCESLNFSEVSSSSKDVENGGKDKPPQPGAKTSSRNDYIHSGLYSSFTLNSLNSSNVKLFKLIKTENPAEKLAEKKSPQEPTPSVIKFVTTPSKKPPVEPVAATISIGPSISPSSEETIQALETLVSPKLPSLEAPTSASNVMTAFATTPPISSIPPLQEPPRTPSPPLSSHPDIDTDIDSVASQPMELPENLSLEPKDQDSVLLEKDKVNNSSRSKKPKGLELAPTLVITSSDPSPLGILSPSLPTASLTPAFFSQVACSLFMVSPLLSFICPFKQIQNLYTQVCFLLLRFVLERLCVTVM
The essentials: as §1

In a further assay the target is T6, ETV2 (Homo sapiens, UniProt O00321 1-342).
T6 sequence: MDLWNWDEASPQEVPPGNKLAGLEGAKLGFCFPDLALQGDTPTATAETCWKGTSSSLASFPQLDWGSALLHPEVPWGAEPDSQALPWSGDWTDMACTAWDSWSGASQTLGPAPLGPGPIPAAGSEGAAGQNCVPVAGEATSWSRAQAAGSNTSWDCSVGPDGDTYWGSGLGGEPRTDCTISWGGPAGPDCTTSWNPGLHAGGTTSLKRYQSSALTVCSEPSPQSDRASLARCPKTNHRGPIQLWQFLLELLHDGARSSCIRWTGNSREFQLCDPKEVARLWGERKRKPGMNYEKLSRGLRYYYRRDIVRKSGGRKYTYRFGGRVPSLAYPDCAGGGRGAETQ
In outline: as §1

The next assay concerns the target ETV1 (Homo sapiens, UniProt P50549 1-477). In outline:
as §1

The next assay deals with T7, ERF (Homo sapiens, UniProt P50548 1-548).
T7 sequence: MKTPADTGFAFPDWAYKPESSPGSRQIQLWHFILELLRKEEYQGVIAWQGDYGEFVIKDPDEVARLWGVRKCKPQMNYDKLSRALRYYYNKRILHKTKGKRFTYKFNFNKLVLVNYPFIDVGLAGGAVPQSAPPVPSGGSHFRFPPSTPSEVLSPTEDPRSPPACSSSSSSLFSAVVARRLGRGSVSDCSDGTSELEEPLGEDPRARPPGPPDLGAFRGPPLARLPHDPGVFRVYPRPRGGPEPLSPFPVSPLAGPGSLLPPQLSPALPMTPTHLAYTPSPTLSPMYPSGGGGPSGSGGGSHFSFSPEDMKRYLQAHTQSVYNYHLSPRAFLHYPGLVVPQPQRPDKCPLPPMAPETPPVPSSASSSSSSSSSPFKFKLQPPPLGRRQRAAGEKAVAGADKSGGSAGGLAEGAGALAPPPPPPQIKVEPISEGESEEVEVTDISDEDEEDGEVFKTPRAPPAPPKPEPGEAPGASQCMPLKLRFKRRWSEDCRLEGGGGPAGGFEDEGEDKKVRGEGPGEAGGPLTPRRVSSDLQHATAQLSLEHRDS
In outline: as §1

The target in the next assay is T8, ETV3L (Homo sapiens, UniProt Q6ZN32 1-361).
T8 sequence: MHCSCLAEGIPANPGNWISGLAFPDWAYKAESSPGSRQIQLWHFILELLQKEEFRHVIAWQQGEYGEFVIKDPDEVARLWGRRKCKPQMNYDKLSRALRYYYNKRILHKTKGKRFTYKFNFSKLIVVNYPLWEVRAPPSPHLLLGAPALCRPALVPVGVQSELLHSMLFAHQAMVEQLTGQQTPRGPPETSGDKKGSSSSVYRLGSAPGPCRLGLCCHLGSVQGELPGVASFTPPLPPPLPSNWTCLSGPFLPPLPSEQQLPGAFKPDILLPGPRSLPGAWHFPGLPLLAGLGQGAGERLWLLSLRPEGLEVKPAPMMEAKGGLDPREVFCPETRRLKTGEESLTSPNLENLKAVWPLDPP
In outline:
as §1

Another assay deals with T9, ETS2 (Homo sapiens, UniProt P15036 1-469).
T9 sequence: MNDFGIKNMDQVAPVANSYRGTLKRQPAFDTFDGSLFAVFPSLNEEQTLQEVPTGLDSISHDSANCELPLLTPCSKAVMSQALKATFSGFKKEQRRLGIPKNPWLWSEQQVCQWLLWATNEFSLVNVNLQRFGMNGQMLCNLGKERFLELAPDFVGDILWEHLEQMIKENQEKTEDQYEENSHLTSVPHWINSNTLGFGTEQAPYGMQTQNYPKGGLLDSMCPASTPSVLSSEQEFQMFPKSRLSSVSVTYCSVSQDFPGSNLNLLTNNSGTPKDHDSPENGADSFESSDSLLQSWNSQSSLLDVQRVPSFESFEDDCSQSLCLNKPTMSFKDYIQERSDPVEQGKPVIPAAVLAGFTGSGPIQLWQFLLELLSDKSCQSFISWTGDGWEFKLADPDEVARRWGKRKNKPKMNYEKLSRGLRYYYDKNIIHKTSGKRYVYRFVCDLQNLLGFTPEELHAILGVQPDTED
In outline:
as §1

The next assay concerns the target T10, SPDEF (Homo sapiens, UniProt O95238 1-335).
T10 sequence: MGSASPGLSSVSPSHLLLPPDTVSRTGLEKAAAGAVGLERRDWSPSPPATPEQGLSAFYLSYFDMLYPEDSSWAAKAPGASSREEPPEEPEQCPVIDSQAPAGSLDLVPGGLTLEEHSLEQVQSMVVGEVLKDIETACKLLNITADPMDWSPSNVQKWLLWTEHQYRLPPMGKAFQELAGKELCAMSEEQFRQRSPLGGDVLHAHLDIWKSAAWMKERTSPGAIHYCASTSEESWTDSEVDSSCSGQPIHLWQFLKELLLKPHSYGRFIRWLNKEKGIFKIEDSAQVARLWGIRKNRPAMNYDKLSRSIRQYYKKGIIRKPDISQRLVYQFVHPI
In outline:
as §1

Another assay has as its target T11, ETV7 (Homo sapiens, UniProt Q9Y603 1-341).
T11 sequence: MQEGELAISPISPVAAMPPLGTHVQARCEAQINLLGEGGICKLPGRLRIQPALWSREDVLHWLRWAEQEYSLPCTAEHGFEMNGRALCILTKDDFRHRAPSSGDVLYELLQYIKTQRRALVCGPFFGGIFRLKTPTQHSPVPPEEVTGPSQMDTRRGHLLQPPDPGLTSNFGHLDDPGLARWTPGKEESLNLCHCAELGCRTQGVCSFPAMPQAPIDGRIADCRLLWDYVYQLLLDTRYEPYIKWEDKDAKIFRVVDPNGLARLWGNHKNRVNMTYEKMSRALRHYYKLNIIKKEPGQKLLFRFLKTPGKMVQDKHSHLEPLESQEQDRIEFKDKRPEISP
The essentials:
as §1

Another assay has as its target T12, ETV3 (Homo sapiens, UniProt P41162-2 1-143).
T12 sequence: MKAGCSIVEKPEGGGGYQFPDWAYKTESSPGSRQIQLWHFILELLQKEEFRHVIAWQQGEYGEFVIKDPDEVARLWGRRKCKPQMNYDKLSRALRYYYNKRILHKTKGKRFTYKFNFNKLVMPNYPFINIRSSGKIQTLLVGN
In outline: as §1

Another assay deals with ETV6 (Homo sapiens, UniProt P41212 1-452). In outline:
as §1

Sequence of ETV5 (P41161 whole entry): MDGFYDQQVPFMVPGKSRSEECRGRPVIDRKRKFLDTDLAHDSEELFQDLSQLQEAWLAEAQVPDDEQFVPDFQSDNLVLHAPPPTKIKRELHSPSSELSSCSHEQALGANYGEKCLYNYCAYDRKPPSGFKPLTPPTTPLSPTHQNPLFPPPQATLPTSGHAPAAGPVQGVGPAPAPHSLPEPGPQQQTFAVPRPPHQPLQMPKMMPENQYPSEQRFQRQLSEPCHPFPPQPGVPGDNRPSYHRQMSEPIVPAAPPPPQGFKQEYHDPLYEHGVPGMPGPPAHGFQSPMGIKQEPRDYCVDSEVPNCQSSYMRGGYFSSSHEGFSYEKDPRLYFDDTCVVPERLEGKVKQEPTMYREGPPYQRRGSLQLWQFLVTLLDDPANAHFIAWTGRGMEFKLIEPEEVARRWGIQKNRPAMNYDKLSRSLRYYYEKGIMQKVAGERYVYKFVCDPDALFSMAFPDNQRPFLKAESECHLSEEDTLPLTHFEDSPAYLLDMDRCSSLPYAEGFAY
Sequence of SPIB (Q01892 whole entry): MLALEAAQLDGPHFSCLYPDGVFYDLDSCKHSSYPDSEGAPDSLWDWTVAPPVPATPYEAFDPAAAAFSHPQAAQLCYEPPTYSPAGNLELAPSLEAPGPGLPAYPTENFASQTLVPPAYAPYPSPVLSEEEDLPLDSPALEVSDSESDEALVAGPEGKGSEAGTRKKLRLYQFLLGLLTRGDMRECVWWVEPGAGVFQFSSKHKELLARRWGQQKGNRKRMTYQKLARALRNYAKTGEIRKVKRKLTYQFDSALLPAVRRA
Sequence of ETV1 (P50549 whole entry): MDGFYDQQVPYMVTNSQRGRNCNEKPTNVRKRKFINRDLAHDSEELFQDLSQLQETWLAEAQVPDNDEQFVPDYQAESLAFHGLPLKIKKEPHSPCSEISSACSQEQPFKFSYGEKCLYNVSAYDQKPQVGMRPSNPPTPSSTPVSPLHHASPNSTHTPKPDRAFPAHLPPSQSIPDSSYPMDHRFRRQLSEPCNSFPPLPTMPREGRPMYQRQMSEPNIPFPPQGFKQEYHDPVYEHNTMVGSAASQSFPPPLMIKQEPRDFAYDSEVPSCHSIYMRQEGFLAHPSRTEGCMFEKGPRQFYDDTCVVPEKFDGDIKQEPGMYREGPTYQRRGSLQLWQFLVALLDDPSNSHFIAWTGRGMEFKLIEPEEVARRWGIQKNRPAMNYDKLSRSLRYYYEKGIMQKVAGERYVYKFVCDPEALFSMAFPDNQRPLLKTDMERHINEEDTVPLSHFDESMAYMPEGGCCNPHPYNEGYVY
Sequence of ELF1 (P32519 whole entry): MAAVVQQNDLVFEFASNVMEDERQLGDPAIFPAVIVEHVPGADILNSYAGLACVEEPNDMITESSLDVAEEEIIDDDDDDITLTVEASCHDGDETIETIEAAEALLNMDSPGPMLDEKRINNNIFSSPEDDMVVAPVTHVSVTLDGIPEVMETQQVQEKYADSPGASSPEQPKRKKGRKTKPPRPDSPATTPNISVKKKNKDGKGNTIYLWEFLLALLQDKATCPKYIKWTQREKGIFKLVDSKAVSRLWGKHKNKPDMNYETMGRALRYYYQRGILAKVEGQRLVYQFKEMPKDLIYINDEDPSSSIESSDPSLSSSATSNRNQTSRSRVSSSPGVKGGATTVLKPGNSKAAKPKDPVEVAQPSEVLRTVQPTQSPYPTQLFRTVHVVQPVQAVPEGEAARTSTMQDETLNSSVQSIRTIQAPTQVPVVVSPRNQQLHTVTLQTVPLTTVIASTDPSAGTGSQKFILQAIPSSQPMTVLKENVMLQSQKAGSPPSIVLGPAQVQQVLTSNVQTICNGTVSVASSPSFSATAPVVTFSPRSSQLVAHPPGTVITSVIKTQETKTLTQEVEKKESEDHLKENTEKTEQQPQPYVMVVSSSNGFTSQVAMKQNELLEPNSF
Sequence of ELF4 (Q99607 whole entry): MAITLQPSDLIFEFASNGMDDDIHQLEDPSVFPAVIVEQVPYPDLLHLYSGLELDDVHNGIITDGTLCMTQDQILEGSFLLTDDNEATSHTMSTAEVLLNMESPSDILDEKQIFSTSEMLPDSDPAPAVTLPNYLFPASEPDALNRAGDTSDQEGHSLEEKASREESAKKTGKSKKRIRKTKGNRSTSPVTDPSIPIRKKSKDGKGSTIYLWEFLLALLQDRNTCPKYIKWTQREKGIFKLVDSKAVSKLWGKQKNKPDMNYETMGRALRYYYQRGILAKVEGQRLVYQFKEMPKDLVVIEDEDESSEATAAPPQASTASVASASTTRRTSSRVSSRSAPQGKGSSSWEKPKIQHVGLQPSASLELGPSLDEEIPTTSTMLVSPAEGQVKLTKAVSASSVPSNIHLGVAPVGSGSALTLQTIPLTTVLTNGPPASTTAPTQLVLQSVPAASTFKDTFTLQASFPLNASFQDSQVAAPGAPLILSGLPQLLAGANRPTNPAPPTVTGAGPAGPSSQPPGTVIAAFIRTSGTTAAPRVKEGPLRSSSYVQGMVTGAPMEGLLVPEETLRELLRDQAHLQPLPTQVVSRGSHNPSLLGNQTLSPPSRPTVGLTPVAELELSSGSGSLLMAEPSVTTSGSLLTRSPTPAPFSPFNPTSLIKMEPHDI
Sequence of ETV6 (P41212 whole entry): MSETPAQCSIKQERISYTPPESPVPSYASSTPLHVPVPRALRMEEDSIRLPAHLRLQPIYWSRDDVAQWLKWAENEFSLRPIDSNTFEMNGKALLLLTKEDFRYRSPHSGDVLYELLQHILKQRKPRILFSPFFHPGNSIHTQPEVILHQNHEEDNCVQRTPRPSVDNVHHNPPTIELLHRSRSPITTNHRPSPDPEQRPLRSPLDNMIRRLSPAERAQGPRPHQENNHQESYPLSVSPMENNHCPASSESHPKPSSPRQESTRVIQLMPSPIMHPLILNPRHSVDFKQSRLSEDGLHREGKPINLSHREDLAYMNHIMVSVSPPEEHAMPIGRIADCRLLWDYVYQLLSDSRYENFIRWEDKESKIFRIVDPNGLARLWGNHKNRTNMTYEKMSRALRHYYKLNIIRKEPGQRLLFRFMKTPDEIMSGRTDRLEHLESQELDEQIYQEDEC

Consider CCCCTA, for which the binding signal with ELK1 was 1.07 fold enrichment (6-mer frequency, TF over GST control); with ERG, 1.05 fold enrichment (6-mer frequency, TF over GST control); in the assay with ELF1, 1.18 fold enrichment (6-mer frequency, TF over GST control); with EHF, 1.17 fold enrichment (6-mer frequency, TF over GST control); in the assay with SPI1, 1.08 fold enrichment (6-mer frequency, TF over GST control); with SPIB it was 1.08 fold enrichment (6-mer frequency, TF over GST control). Moreover, the binding signal was 1.13 fold enrichment (6-mer frequency, TF over GST control) in the assay with FEV; 1.07 fold enrichment (6-mer frequency, TF over GST control) in the assay with ETV5; 1.2 fold enrichment (6-mer frequency, TF over GST control) with ELF4; 1.3 fold enrichment (6-mer frequency, TF over GST control) with ELK4; 1.06 fold enrichment (6-mer frequency, TF over GST control) with ETV2; 1.07 fold enrichment (6-mer frequency, TF over GST control) with ETV1. Further, the binding signal in the assay with ERF was 1.04 fold enrichment (6-mer frequency, TF over GST control); with ETV3L it was 1.13 fold enrichment (6-mer frequency, TF over GST control); with ETS2, 1.05 fold enrichment (6-mer frequency, TF over GST control); with SPDEF, 1.07 fold enrichment (6-mer frequency, TF over GST control); with ETV7 it was 1.06 fold enrichment (6-mer frequency, TF over GST control); with ETV3 it was 1.06 fold enrichment (6-mer frequency, TF over GST control). Also, in the assay with ETV6, the binding signal is 1.22 fold enrichment (6-mer frequency, TF over GST control).
